Assay [1] deals with T1, Ephrin type-A receptor 3 (Homo sapiens) (UniProt P29320).
T1 sequence (whole entry): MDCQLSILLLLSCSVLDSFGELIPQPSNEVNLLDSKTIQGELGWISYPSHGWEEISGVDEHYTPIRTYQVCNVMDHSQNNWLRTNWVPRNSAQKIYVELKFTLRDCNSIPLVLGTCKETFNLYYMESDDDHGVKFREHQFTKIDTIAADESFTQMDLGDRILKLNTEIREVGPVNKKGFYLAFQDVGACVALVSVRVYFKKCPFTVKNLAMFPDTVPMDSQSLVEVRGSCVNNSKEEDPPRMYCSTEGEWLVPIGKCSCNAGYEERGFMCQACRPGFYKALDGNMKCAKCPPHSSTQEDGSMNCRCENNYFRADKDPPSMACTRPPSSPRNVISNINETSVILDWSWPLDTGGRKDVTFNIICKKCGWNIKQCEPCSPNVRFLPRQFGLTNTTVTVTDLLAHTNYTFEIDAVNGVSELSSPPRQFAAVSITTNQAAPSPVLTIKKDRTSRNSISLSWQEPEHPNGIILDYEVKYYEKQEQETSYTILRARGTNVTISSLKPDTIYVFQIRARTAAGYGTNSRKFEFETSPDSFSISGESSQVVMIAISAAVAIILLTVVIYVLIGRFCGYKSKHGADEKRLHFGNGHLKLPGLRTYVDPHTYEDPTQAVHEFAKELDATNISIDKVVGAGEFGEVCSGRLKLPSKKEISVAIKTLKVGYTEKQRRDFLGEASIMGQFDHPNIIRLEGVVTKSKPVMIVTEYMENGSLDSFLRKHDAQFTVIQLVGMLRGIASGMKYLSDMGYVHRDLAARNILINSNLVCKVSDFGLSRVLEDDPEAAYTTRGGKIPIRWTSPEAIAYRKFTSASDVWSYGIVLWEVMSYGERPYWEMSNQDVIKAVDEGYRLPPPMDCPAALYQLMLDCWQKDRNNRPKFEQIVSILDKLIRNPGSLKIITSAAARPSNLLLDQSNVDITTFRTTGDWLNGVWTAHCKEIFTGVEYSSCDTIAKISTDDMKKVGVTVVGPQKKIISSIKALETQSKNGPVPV
Conditions: at 10 µM.

Assay [2] deals with Ephrin type-A receptor 4 (Homo sapiens) (UniProt P54764). Conditions: at 1 µM.
For assay [3] the target is unchanged. Conditions: at 10 µM.
In assay [4] the target is Ephrin type-A receptor 5 (Homo sapiens) (UniProt P54756). Conditions: at 1 µM.
Assay [5] shares this target. Conditions: at 10 µM.
In assay [6] the target is Ephrin type-A receptor 7 (Homo sapiens) (UniProt Q15375). Conditions: at 1 µM.
For assay [7] the target is unchanged. Conditions: at 10 µM.
For assay [8], the target named is T2, Ephrin type-A receptor 8 (Homo sapiens) (UniProt P29322).
T2 sequence (whole entry): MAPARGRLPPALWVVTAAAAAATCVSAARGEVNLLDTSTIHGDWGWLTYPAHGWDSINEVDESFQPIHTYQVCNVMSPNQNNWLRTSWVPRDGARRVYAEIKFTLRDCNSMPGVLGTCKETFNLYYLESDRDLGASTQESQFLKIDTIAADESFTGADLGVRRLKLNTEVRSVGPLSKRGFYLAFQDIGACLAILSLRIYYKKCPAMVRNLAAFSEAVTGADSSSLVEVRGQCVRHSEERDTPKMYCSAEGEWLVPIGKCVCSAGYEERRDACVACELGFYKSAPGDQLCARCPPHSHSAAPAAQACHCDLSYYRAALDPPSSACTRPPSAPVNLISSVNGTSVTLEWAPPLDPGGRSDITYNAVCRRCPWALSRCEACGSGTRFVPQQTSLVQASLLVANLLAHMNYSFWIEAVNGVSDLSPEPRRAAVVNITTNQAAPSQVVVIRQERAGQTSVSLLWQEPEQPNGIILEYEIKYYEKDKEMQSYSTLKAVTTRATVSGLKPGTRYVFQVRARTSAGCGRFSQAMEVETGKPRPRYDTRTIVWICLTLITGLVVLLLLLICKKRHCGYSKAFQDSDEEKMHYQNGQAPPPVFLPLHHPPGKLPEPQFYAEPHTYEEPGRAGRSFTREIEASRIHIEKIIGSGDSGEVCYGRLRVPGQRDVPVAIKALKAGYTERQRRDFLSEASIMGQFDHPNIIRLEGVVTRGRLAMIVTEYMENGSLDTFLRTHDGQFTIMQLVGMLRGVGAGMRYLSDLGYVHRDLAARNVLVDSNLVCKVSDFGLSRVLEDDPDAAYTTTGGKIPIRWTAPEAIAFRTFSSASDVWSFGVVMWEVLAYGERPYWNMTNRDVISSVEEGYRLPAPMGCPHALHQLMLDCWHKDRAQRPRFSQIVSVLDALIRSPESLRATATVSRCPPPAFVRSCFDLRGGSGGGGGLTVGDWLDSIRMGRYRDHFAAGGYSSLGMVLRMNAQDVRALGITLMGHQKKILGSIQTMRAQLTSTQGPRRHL
Conditions: at 1 µM.

The target in assay [9] is T2, Ephrin type-A receptor 8 (Homo sapiens). Conditions: at 10 µM.
Assay [10] deals with T3, Ephrin type-B receptor 1 (Homo sapiens) (UniProt P54762).
T3 sequence (whole entry): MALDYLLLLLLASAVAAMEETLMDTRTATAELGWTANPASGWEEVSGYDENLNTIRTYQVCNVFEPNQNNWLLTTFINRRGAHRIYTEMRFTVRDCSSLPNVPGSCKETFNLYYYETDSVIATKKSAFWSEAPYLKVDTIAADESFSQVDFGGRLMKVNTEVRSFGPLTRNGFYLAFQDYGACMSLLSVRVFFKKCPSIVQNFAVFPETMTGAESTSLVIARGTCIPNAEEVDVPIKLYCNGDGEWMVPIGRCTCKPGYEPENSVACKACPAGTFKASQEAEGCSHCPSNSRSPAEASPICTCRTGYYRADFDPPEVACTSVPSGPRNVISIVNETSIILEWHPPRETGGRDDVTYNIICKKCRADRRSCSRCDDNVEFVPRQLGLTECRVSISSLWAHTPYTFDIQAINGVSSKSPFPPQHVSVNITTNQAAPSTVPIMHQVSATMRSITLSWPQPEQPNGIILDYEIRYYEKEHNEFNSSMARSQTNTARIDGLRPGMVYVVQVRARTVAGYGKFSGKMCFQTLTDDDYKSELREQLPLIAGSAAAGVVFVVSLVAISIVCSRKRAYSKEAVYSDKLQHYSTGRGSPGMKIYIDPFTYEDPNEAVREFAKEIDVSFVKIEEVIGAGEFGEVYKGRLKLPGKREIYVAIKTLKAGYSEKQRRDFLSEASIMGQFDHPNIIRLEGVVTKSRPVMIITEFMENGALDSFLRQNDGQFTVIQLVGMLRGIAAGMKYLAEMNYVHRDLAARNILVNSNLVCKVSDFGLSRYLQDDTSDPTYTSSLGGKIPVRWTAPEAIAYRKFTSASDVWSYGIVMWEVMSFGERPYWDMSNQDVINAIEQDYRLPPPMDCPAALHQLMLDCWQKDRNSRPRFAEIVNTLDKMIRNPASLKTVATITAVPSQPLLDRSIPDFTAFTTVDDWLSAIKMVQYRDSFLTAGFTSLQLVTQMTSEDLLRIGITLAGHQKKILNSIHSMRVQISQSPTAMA
Conditions: at 1 µM.

We go through one molecule from ChEMBL document CHEMBL2218924, “A broad activity screen in support of a chemogenomic map for kinase signalling research and drug discovery” (Biochem J, 2013).

Molecules are shown by their SMILES.

Ephrin type-A receptor 4 (Homo sapiens), sequence (P54764 whole entry): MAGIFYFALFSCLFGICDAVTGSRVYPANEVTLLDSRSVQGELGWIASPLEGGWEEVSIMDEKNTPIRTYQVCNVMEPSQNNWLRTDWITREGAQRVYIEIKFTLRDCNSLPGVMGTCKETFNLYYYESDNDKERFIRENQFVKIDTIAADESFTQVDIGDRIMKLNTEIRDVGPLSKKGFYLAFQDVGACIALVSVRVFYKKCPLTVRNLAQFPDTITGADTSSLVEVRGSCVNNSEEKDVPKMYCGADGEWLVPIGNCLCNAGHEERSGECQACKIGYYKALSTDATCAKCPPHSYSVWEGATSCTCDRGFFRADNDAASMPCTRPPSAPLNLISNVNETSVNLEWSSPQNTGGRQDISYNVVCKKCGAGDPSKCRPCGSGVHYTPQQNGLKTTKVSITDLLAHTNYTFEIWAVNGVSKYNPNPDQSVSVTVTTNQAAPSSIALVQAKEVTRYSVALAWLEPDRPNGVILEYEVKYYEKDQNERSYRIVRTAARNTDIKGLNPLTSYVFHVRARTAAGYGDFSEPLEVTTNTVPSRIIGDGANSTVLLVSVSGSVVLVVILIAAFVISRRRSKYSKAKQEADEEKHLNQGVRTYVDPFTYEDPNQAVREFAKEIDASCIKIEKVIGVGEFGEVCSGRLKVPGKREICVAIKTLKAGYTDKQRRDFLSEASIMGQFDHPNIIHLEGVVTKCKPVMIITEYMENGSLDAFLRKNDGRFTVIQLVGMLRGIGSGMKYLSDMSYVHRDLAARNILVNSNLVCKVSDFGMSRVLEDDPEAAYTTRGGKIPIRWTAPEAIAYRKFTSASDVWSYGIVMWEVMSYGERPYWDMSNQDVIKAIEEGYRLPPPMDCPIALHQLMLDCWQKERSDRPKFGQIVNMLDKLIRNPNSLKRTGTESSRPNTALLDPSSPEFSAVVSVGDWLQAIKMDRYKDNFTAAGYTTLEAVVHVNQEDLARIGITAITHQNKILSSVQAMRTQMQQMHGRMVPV
Ephrin type-A receptor 7 (Homo sapiens), sequence (Q15375 28-998 limits assumed): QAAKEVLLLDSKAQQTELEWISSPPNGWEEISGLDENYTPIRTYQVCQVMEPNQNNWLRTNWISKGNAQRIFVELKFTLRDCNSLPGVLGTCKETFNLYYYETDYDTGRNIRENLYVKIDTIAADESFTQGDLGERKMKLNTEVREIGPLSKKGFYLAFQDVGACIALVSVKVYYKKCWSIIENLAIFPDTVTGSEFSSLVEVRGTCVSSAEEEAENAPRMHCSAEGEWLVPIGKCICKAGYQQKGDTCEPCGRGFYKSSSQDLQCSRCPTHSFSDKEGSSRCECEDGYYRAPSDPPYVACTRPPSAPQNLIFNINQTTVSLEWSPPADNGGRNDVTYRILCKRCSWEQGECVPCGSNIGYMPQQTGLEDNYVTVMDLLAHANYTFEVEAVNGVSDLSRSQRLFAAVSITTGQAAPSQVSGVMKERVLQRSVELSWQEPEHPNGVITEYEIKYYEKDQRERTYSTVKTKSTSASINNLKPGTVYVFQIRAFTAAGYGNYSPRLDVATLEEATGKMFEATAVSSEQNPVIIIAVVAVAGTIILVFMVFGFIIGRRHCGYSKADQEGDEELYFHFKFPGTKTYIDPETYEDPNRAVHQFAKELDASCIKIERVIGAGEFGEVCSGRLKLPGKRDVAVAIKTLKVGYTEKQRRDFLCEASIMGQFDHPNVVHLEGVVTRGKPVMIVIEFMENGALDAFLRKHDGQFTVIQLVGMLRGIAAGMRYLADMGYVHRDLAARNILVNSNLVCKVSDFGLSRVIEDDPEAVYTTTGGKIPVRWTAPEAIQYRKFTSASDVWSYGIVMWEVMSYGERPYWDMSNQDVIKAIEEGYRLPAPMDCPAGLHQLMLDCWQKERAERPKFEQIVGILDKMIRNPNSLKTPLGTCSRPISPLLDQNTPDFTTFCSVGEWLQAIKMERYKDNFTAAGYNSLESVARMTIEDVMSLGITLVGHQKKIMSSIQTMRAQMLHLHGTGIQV
Ephrin type-A receptor 5 (Homo sapiens), sequence (P54756 whole entry): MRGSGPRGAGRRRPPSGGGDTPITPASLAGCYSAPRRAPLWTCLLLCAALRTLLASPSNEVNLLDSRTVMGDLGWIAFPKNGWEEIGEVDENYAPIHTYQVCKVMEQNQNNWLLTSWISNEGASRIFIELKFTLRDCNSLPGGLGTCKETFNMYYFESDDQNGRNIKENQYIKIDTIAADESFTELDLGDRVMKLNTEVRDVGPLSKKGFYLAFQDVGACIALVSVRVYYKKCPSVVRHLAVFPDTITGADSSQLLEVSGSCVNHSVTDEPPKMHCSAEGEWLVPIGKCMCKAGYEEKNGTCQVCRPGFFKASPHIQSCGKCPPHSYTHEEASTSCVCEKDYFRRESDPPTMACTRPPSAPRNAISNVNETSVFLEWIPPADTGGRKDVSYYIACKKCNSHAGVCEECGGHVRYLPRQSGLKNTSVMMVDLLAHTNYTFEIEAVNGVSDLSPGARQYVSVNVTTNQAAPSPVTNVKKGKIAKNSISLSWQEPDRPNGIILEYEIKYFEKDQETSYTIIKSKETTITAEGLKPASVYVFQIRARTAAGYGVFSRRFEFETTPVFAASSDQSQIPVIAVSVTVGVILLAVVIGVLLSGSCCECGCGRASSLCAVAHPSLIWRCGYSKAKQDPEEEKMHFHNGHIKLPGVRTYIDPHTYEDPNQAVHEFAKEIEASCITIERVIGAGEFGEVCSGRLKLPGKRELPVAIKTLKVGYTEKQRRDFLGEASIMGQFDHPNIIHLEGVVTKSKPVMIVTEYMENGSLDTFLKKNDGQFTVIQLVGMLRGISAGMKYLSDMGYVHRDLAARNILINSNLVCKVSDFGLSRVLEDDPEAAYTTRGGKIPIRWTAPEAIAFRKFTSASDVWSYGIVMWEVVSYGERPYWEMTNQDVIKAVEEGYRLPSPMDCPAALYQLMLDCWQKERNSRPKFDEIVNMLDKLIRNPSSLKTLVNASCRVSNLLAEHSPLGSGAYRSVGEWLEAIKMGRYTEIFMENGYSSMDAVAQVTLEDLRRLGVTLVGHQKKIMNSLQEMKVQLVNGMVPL

As to `CC(C)n1cnc2c(NCc3ccccc3)nc(NCCCO)nc21`, the residual activity in assay [1] amounted to 101%; in assay [2], 109%; in assay [3], 104%; in assay [4], 96%; in [5] it was 84%; in [6], 84%. For the same molecule, the residual activity in assay [7] was determined as 78%; in [8], 97%; in assay [9] it was 94%; in assay [10], 93%.
